Measured values as given in PubChem BioAssay (Tox21).
Records with an inconclusive call do not appear. The source made the active and inactive calls. Unless noted, the call rests on the fitted dose curve; in most records, active means well fitted curve in the direction sought with a large enough effect in the repeat runs; inconclusive means weak or mixed curves; inactive means no such curve, though single readings can be large; an effect the other way counts as inactive or inconclusive.

Assays:
[1] = qHTS assay for small molecule agonists of the p53 signaling pathway (AID 651631; calls by dose curve; further: nearly all actives have a fitted effect of over 15% in size)
Summary of the method: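 HCT-116 cells carrying a beta-lactamase reporter under p53 response elements were dosed with compound for 16 h at 37 °C. LiveBLAzer B/G FRET substrate was then added for 2 h at room temperature, and fluorescence intensity was read to detect pathway agonism.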

[2] = qHTS assay for small molecules that induce genotoxicity in human embryonic kidney cells expressing luciferase-tagged ATAD5 (AID 651632); further: nearly all actives have a fitted effect of over 15% in size
Summary of the method: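 DMSO vehicle served as the control. HEK293T reporter cells, 16 hr at 37C, then 30 min Amplite at room temperature; ATAD5 induction is measured as luciferase activity.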

[3] = qHTS assay for small molecule agonists of the p53 signaling pathway - cell viability (AID 651633; calls by dose curve;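 further: p53RE-bla HCT reporter cells with a stable beta-lactamase p53 reporter; series mostly up to about 83 µM; nearly all actives have a fitted effect of over 30% in size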)
Summary of the method: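 Viability counter-read: CellTiter-Glo luminescence (30 min, room temperature) in the same p53RE-bla plates. These plates had been exposed to compounds for 16 h at 37 C.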

[4] = qHTS assay for small molecules that induce genotoxicity in human embryonic kidney cells expressing luciferase-tagged ATAD5 - cell viability (AID 651634; calls by dose curve; further: nearly all actives have a fitted effect of over 25% in size)
Summary of the method: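 Here HEK293T cells with the ATAD5 luciferase reporter are incubated with test compounds for 15.5 hr, and cytotoxicity is then gauged by measuring protease activity in live cells using fluorescence.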

[5] = qHTS assay for small molecule disruptors of the mitochondrial membrane potential - cell viability (AID 720634; calls by dose curve;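 further: human HepG2 liver cancer cells; series mostly up to about 83 µM; nearly all actives have a fitted effect of over 20% in size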)
Summary of the method: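 Viability of HepG2 cells is scored from ATP content by luminescence; cells are exposed to compound for 1 hr at 37 C and 5% CO2, then dosed with m-MPI dye before the CellTiter-Glo reagent.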

[6] = qHTS assay to test for compound auto fluorescence at 590 nm (red) in HepG2 cells (AID 720674)
Summary of the method: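 1 hr compound incubation on HepG2 cells, 37 C, 5% CO2; plate read ex 540 nm / em 590 nm; intensities reported as Rose Bengal sodium equivalents.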

[7] = qHTS assay to test for compound auto fluorescence at 535 nm (green) in HepG2 cells (AID 720675)
[8] = qHTS assay to test for compound auto fluorescence at 460 nm (blue) in HEK293 cells (AID 720678)
Summary of the method: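 Measured: blue fluorescence (Ex 405/Em 460 nm) of compound-treated HEK293 cells, incubated overnight at 37C with 5% CO2 and scaled to triamterene equivalents.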

[9] = qHTS assay to test for compound auto fluorescence at 590 nm (red) in HEK293 cells (AID 720679)
Summary of the method: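 Using HEK293 cells at 2,000 per well, the screen added 23 nL of each compound after cell attachment and incubated overnight (37C, 5% CO2). The plate reader then captured red-label fluorescence, Ex/Em 540/590nm.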

Measured: Potency

CO/N=C(\C(=O)N[C@@H]1C(=O)N2C(C(=O)OCOC(=O)C(C)(C)C)=C(/C=C\c3scnc3C)CS[C@H]12)c1csc(N)n1
inactive: all assays above

CO[C@H]1C[C@H](O[C@H]2[C@H](C)[C@@H](O[C@@H]3O[C@H](C)C[C@H](N(C)C)[C@H]3OC(C)=O)[C@@H](C)C[C@]3(CO3)C(=O)[C@H](C)[C@@H](OC(C)=O)[C@@H](C)[C@@H](C)OC(=O)[C@@H]2C)O[C@@H](C)[C@@H]1OC(C)=O
inactive: all assays above

CC1(C)S[C@@H]2[C@H](NC(=O)C(C(=O)Oc3ccc4c(c3)CCC4)c3ccccc3)C(=O)N2[C@H]1C(=O)O (stereo partly specified)
inactive: all assays above

C=CCOc1ccc(CC(=O)O)cc1Cl
inactive: all assays above

CO[C@@H]1[C@@H](O[C@@H]2O[C@H](C)[C@@H](O[C@H]3C[C@@](C)(O)[C@@H](O)[C@H](C)O3)[C@H](N(C)C)[C@H]2O)[C@@H](CC=O)C[C@@H](C)[C@@H](O[C@@H]2CC[C@H](N(C)C)[C@@H](C)O2)/C=C/C=C/C[C@@H](C)OC(=O)C[C@H]1O
inactive: all assays above

COc1ccc(-c2noc(CC(=O)O)c2-c2ccc(OC)cc2)cc1
inactive: all assays above

CO/N=C(\C(=O)N[C@@H]1C(=O)N2C(C(=O)O)=C(CSC(=O)c3ccco3)CS[C@H]12)c1csc(N)n1
inactive: all assays above

CC1(C)S[C@@H]2[C@H](NC(=O)C(C(=O)O)c3ccsc3)C(=O)N2[C@H]1C(=O)O (stereo partly specified)
inactive: all assays above

C=C1c2c(Cl)ccc(O)c2C(O)=C2C(=O)[C@]3(O)C(O)=C(C(N)=O)C(=O)[C@@H](N(C)C)[C@@H]3[C@@H](O)[C@H]12
inactive: all assays above

C[C@@](Cc1ccc(O)c(O)c1)(NN)C(=O)O
inactive: all assays above

O=C(O)CCC/C=C\C[C@@H]1[C@@H](/C=C/[C@@H](O)COc2cccc(Cl)c2)[C@H](O)C[C@@H]1O
inactive: all assays above

CS(=O)(=O)Nc1cc2occ(NC=O)c(=O)c2cc1Oc1ccccc1
inactive: all assays above

CC(C)(C)C(=O)OCOC(=O)[C@@H]1N2C(=O)[C@@H](N=CN3CCCCCC3)[C@H]2SC1(C)C
inactive: all assays above

NCc1ccccc1CC(=O)N[C@@H]1C(=O)N2C(C(=O)O)=C(CSc3nnnn3CC(=O)O)CS[C@H]12
inactive: all assays above

CC(C)C[C@H](NC(=O)[C@@H](Cc1c[nH]c2ccccc12)NC(=O)[C@H](Cc1ccc(O)cc1)NC(=O)[C@H](CO)NC(=O)[C@H](Cc1c[nH]c2ccccc12)NC(=O)[C@H](Cc1cnc[nH]1)NC(=O)[C@@H]1CCC(=O)N1)C(=O)N[C@@H](CCCN=C(N)N)C(=O)N1CCC[C@@H]1C(=O)NCC(N)=O
inactive: all assays above

CC(C)[C@@H]1CC[C@@H](C)C[C@H]1OC(=O)c1ccccc1O
inactive: all assays above

CC1(C)C2CC[C@]3(C)[C@H](C(=O)C=C4[C@@H]5C[C@@](C)(C(=O)O)CC[C@]5(C)CC[C@]43C)[C@@]2(C)CC[C@@H]1O[C@H]1O[C@H](C(=O)O)[C@@H](O)[C@H](O)[C@H]1O[C@@H]1O[C@H](C(=O)O)[C@@H](O)[C@H](O)[C@H]1O (stereo partly specified)
inactive: all assays above

Nc1nc2c(c(=O)[nH]1)N(C=O)C(CNc1ccc(C(=O)N[C@@H](CCC(=O)O)C(=O)O)cc1)CN2 (stereo partly specified)
inactive: all assays above

CNCC(O)c1ccc(OC(=O)C(C)(C)C)c(OC(=O)C(C)(C)C)c1 (stereo unspecified)
inactive: all assays above
